Biological target: Ephrin type-A receptor 4 (Homo sapiens) (UniProt P54764)
Conditions: at 0.1 µM

Chain of Ephrin type-A receptor 4 (Homo sapiens) (P54764 whole entry): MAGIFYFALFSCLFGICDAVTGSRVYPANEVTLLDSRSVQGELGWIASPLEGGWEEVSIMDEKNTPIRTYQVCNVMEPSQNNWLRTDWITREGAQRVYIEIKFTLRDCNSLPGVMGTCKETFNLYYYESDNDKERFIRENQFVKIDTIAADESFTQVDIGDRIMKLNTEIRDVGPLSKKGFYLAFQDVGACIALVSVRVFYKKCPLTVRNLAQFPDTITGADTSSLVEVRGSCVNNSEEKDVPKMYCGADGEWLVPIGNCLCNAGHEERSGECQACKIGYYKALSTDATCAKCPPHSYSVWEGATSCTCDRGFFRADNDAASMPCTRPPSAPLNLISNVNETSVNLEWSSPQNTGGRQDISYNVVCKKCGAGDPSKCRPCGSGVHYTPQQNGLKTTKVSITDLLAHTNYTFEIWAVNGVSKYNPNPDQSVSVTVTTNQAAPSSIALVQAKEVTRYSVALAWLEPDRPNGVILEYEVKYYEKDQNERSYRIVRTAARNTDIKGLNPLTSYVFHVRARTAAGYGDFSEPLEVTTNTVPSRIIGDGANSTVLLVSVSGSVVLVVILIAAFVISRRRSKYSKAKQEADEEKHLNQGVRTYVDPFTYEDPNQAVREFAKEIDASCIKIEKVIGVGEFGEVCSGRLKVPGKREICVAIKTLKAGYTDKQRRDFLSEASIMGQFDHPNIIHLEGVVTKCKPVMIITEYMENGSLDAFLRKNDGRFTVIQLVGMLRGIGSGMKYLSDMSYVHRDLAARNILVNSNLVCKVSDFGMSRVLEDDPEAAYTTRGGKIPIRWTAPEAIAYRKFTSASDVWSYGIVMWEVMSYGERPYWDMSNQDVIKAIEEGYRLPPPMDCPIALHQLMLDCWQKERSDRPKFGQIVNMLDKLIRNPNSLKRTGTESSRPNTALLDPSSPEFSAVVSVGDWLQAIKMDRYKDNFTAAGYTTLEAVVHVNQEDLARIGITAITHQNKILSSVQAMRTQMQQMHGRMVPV

SMILES	inhibition [%]
C[C@@H](Oc1cc(-n2cnc3ccc(OCC4CCN(C)CC4)cc32)sc1C(N)=O)c1ccccc1C(F)(F)F	-6.91
Cc1cc(O)cc(C)c1/C=C/c1cncc(C(=O)N(C)C)c1	8.99
c1ccc(Nc2ncc(-c3ccccc3)o2)cc1	7.56
COc1ccc(-c2nn3ncccc3c2-c2ccnc(Nc3cccc(C(F)(F)F)c3)n2)cc1	5.95
Cc1ccc(NC(=O)CC2CC2)cc1-c1ccc(C(=O)NCC2CC2)cc1	8.26
COC(=O)c1ccc2c(c1)C(=Cc1cc(Br)c(O)c(Br)c1)C(=O)N2	6.35
Cc1ccc2c(-c3ccnc(Nc4ccc5c(c4)OCCO5)n3)c(-c3ccc(C(F)(F)F)cc3)nn2n1	1.21
COc1cc(/C=N/Nc2ncnc3c2cnn3C(C)C)ccc1O	7.43
Nc1ccc(C#Cc2cncnc2Nc2ccc(OCc3cccc(F)c3)c(Cl)c2)cc1	6.49
ON=C1CCc2cc(-c3nc(C4CCNCC4)[nH]c3-c3ccncc3)ccc21	-1.9
COc1cccc(-n2ncc3c(N/N=C/c4ccc(C)cc4)ncnc32)c1	7.44
CCS(=O)(=O)c1ccc(OC)c(Nc2ncc(-c3cccc(OC)c3)o2)c1	6.27
CC(C)c1ccc2c(c1)NC(=O)/C2=N/Nc1ccc(S(N)(=O)=O)cc1	3.01
Cc1cc(Cl)cc2c1NC(=O)C2=NNc1ccc(S(N)(=O)=O)cc1	6.66
CC(C)c1ccc(Nc2nccc(-c3cnn4ncccc34)n2)cc1	8.08
N#Cc1cccc(Nc2nccc(-c3cnn4ncccc34)n2)c1	13
Oc1cccc(-c2nc(-c3ccccc3)[nH]c2-c2ccncc2)c1	11.7

SMILES	inhibition [%]
CN1CCN(C(=O)c2ccc(NC(=O)Nc3ccc(N(C)c4ccnc(Nc5ccc(CS(C)(=O)=O)cc5)n4)cc3)cc2)CC1	5.53
COC(=O)Nc1nc2cc(Oc3ccc(NC(=O)Nc4cccc(Br)c4)cc3)ccc2[nH]1	52.1
COc1cccc(-n2ncc3c(N/N=C/c4ccc(S(C)(=O)=O)cc4)ncnc32)c1	7.26
NS(=O)(=O)c1ccc(NC=C2C(=O)Nc3ccc4ncsc4c32)cc1	11.3
CS(=O)(=O)CCNCc1nc(-c2ccc3ncnc(Nc4ccc(OCc5cccc(C(F)(F)F)c5)cc4)c3c2)cs1	0.66
C[C@@H](Oc1cc(-n2cnc3ccc(OC[C@@H](O)CO)cc32)sc1C(N)=O)c1ccccc1Cl	-2.22
NS(=O)(=O)c1ccc(-c2cc3ccncc3cc2OCc2ccccc2)cc1	9.03
NS(=O)(=O)c1ccc(Nc2cc(-c3cccc(O)c3)n[nH]2)cc1	10.1
Cc1ccc(Nc2ccnc(Nc3cccc(C(N)=O)c3)n2)cc1O	17.1
COc1cccc(-n2nc(C)c3c(N/N=C(\C)c4ccncc4)ncnc32)c1	3.69
CCn1c(-c2nonc2N)nc2ccc(F)cc21	11.3
COc1cc2ncn(-c3cc(OCc4ccccc4S(C)(=O)=O)c(C#N)s3)c2cc1OC	15.2
COc1cc2ncnc(Nc3ccc(C)c(O)c3)c2cc1OC	15.9
NS(=O)(=O)c1cccc(-c2cc3ccncc3cc2OCc2ccccc2)c1	8.09
COC(=O)c1cncc(/C=C/c2c(C)cc(O)cc2C)c1	19
COc1cc(Nc2nccc(-c3cnn4ncccc34)n2)cc(OC)c1	9.67

Biological target: Ephrin type-A receptor 4 (Homo sapiens) (UniProt P54764)
Conditions: at 1 µM

SMILES	inhibition [%]
C[C@@H](Oc1cc(-n2cnc3ccc(OCC4CCN(C)CC4)cc32)sc1C(N)=O)c1ccccc1C(F)(F)F	-4.57
Cc1cc(O)cc(C)c1/C=C/c1cncc(C(=O)N(C)C)c1	18.6
c1ccc(Nc2ncc(-c3ccccc3)o2)cc1	12.1
COc1ccc(-c2nn3ncccc3c2-c2ccnc(Nc3cccc(C(F)(F)F)c3)n2)cc1	8.87
Cc1ccc(NC(=O)CC2CC2)cc1-c1ccc(C(=O)NCC2CC2)cc1	12.9
COC(=O)c1ccc2c(c1)C(=Cc1cc(Br)c(O)c(Br)c1)C(=O)N2	12.2
Cc1ccc2c(-c3ccnc(Nc4ccc5c(c4)OCCO5)n3)c(-c3ccc(C(F)(F)F)cc3)nn2n1	3.57
COc1cc(/C=N/Nc2ncnc3c2cnn3C(C)C)ccc1O	32.9
Nc1ccc(C#Cc2cncnc2Nc2ccc(OCc3cccc(F)c3)c(Cl)c2)cc1	8.04
ON=C1CCc2cc(-c3nc(C4CCNCC4)[nH]c3-c3ccncc3)ccc21	-7.94
COc1cccc(-n2ncc3c(N/N=C/c4ccc(C)cc4)ncnc32)c1	11.3
CCS(=O)(=O)c1ccc(OC)c(Nc2ncc(-c3cccc(OC)c3)o2)c1	12
CC(C)c1ccc2c(c1)NC(=O)/C2=N/Nc1ccc(S(N)(=O)=O)cc1	5.06
Cc1cc(Cl)cc2c1NC(=O)C2=NNc1ccc(S(N)(=O)=O)cc1	7.34
CC(C)c1ccc(Nc2nccc(-c3cnn4ncccc34)n2)cc1	10.3
N#Cc1cccc(Nc2nccc(-c3cnn4ncccc34)n2)c1	43.8
Oc1cccc(-c2nc(-c3ccccc3)[nH]c2-c2ccncc2)c1	32.9

SMILES	inhibition [%]
CN1CCN(C(=O)c2ccc(NC(=O)Nc3ccc(N(C)c4ccnc(Nc5ccc(CS(C)(=O)=O)cc5)n4)cc3)cc2)CC1	22.9
COC(=O)Nc1nc2cc(Oc3ccc(NC(=O)Nc4cccc(Br)c4)cc3)ccc2[nH]1	76.9
COc1cccc(-n2ncc3c(N/N=C/c4ccc(S(C)(=O)=O)cc4)ncnc32)c1	11.7
NS(=O)(=O)c1ccc(NC=C2C(=O)Nc3ccc4ncsc4c32)cc1	33.7
CS(=O)(=O)CCNCc1nc(-c2ccc3ncnc(Nc4ccc(OCc5cccc(C(F)(F)F)c5)cc4)c3c2)cs1	7.07
C[C@@H](Oc1cc(-n2cnc3ccc(OC[C@@H](O)CO)cc32)sc1C(N)=O)c1ccccc1Cl	-0.2
NS(=O)(=O)c1ccc(-c2cc3ccncc3cc2OCc2ccccc2)cc1	10.4
NS(=O)(=O)c1ccc(Nc2cc(-c3cccc(O)c3)n[nH]2)cc1	7.86
Cc1ccc(Nc2ccnc(Nc3cccc(C(N)=O)c3)n2)cc1O	62.9
COc1cccc(-n2nc(C)c3c(N/N=C(\C)c4ccncc4)ncnc32)c1	6.36
CCn1c(-c2nonc2N)nc2ccc(F)cc21	15
COc1cc2ncn(-c3cc(OCc4ccccc4S(C)(=O)=O)c(C#N)s3)c2cc1OC	57.3
COc1cc2ncnc(Nc3ccc(C)c(O)c3)c2cc1OC	49.9
NS(=O)(=O)c1cccc(-c2cc3ccncc3cc2OCc2ccccc2)c1	5.03
COC(=O)c1cncc(/C=C/c2c(C)cc(O)cc2C)c1	66.6
COc1cc(Nc2nccc(-c3cnn4ncccc34)n2)cc(OC)c1	45.3

From ChEMBL document CHEMBL1961873, “Compounds: GSK PKIS; Assays: Nanosyn kinase panel” (2012)
